Active and inactive are the calls of the source.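 How the source made its calls: active means signal falls and fitted half-maximal concentration is at most ten times the sample's top valid dose; inconclusive means flat fit with 30 to 70% inhibition, or poor fit; inactive means change in the rising direction, plus the rest.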
test system: LuxS (S-ribosylhomocysteine lyase), bacterial; assay: LuxS enzyme inhibitors, dose response, biochemical, dry powder, set 3, absorbance (AID 493167); settings: purified Co-LuxS, SRH turnover, DTNB absorbance 412 nm; series mostly up to 35 µM

outcome, inactive:
O=S(=O)(Nc1ccccn1)c1ccccc1, C[C@@H]1CN([C@H](C)CO)C(=O)c2ccccc2-c2ccccc2CO[C@@H]1CN(C)Cc1ccc(Oc2ccccc2)cc1, O=S(=O)(Nc1cccnc1)c1ccc(Oc2ccccc2)cc1, Cc1noc(C)c1S(=O)(=O)Nc1ccc2c(c1)C(=O)N([C@@H](C)CO)C[C@@H](C)[C@@H](CN(C)Cc1ccc(Oc3ccccc3)cc1)O2
